Source: the supplement of paper PMC3342239
Structures can show the parent of a compound that is named as a salt.

Test system: Saccharomyces cerevisiae
Assay: fraction of cells in G1 phase (DNA content, flow cytometry); higher = more cells with unreplicated DNA (G1 delay)
Conditions: temperature: 30 C, YPD
Summary of the method: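 Overnight cultures of sensitized JTY2953 were diluted 1∶200 into drug at a final 20 µg/ml and fixed after 6–7 h, and further runs treated dividing JTY2953 or BY4741, fixing them 6 h and 4.33 h later respectively. All growth used YPD at 30°C with S. cerevisiae and library drugs. After ethanol fixation and SYTOX Green staining, flow cytometry recorded 10,000 events. The G1 fraction equals the Dean-Jett-Fox G1 peak area over the G1 plus G2/M areas.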

[1] = JTY2953 pdr5 snq2 (sensitized), drug added to: actively dividing cells, 6 h
[2] = JTY2953 pdr5 snq2 (sensitized), drug added to: cultures diluted from stationary phase, 6-7 h
[3] = BY4741 PDR5+ SNQ2+, drug added to: actively dividing cells, 4.33 h

SMILES | fraction of cells in G1 phase [1] | fraction of cells in G1 phase [2] | fraction of cells in G1 phase [3]
CN(C)CCOc1ccc(/C(=C(/CCCl)c2ccccc2)c2ccccc2)cc1 [Toremifene] (49.2645 µM) | 0.524 | 0.901 | –
Cc1ccc(-c2cc(C(F)(F)F)nn2-c2ccc(S(N)(=O)=O)cc2)cc1 [Celecoxib] (52.4412 µM) | 0.299 | 0.863 | –
O=C1NCN(c2ccccc2)C12CCN(CCCC(c1ccc(F)cc1)c1ccc(F)cc1)CC2 [Fluspirilene] (42.0533 µM) | 0.338 | 0.865 | –
COc1ccc(CN2CCN(C(c3ccc(F)cc3)c3ccc(F)cc3)CC2)c(OC)c1OC [Lomerizine HCl] (42.685 µM) | 0.558 | 0.638 | –
CCOC(=O)N1CCC(=C2c3ccc(Cl)cc3CCc3cccnc32)CC1 [Loratadine] (52.2338 µM) | 0.448 | 0.778 | –
O=C1CCc2ccc(OCCCCN3CCN(c4cccc(Cl)c4Cl)CC3)cc2N1 [Aripiprazole] (44.6034 µM) | 0.762 | 0.854 | 0.411
c1ccc(-c2ccc(C(c3ccccc3)n3ccnc3)cc2)cc1 (stereo not given) [Bifonazole] (64.4325 µM) | 0.474 | 0.758 | –
CC/C(=C(\c1ccccc1)c1ccc(OCCN(C)C)cc1)c1ccccc1 [Tamoxifen citrate] (53.8319 µM) | 0.385 | 0.896 | –
O=c1[nH]c2ccccc2n1CCCN1CCN(C(c2ccccc2)c2ccccc2)CC1 [Oxatomide] (46.886 µM) | 0.791 | 0.836 | 0.433
CC(=O)[C@]1(O)Cc2c(O)c3c(c(O)c2[C@@H](O[C@H]2C[C@H](N)[C@H](O)[C@H](C)O2)C1)C(=O)c1ccccc1C3=O [Idarubicin] (40.2005 µM) | – | 0.291 | 0.14
C[C@]12CCC(=O)C=C1C=C[C@@H]1[C@@H]2CC[C@@]2(C)[C@H]1CC[C@@]21CCC(=O)O1 [Canrenone] (58.7429 µM) | 0.649 | 0.612 | 0.453
CCOC(=O)C1=C(C)NC(C)=C(C(=O)OC)C1c1cccc(Cl)c1Cl (stereo not given) [Felodipine] (52.0478 µM) | 0.609 | 0.683 | –
C[C@H](CS)C(=O)N1CCC[C@H]1C(=O)O [Captopril] (92.0434 µM) | 0.436 | 0.633 | –
CC(C)(C)c1ccc(C(O)CCCN2CCC(C(O)(c3ccccc3)c3ccccc3)CC2)cc1 (stereo not given) [Terfenadine] (42.4008 µM) | 0.324 | 0.776 | –
CC(C)(C)C(=O)C(Oc1ccc(Cl)cc1)n1ccnc1 (stereo not given) [Climbazole] (68.3135 µM) | 0.833 | 0.719 | 0.496
CCc1nn(CCCN2CCN(c3cccc(Cl)c3)CC2)c(=O)n1CCOc1ccccc1 [Nefazodone] (42.5515 µM) | 0.688 | 0.721 | 0.422
Clc1ccc(C(Cn2ccnc2)OCc2csc3c(Cl)cccc23)c(Cl)c1 (stereo not given) [Sertaconazole] (45.6852 µM) | 0.3 | 0.869 | –
CO[C@H]1C[C@@H]2CC[C@@H](C)[C@@](O)(O2)C(=O)C(=O)N2CCCC[C@H]2C(=O)O[C@H]([C@H](C)C[C@@H]2CC[C@@H](O)[C@H](OC)C2)CC(=O)[C@H](C)/C=C(\C)[C@@H](O)[C@@H](OC)C(=O)[C@H](C)C[C@H](C)/C=C/C=C/C=C/1C [Rapamycin] (21.8771 µM) | 0.788 | 0.701 | 0.625
CC1=C(/C=C/C(C)=C/C=C/C(C)=C/C(=O)Nc2ccc(O)cc2)C(C)(C)CCC1 [Fenretinide] (51.0779 µM) | 0.681 | 0.604 | 0.462
